About 83,000 compounds went through this panel and 20% of them were active in at least one assay; those are over-represented in the sample as a whole.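 Assay: single dose, 48 h. Readout: percent growth (0 = no net growth; negative = cell death). Active: <10.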 Unmarked numbers belong to inactive results. Active and inactive are the calls of the source.
What was measured:
Assay in all cases: NCI-60 one-dose screen, 48 h (100 = growth as untreated, 0 = no growth, -100 = all killed)
Conditions in all cases: 10 µM unless noted
SR leukemia = system: SR leukemia
RPMI-8226 leukemia = system: RPMI-8226 leukemia
OVCAR-8 ovarian = system: OVCAR-8 ovarian
OVCAR-5 ovarian = system: OVCAR-5 ovarian
OVCAR-4 ovarian = system: OVCAR-4 ovarian
SK-OV-3 ovarian = system: SK-OV-3 ovarian
IGROV1 ovarian = system: IGROV1 ovarian
HS 578T breast = system: HS 578T breast
NCI/ADR-RES ovarian = system: NCI/ADR-RES ovarian
T-47D breast = system: T-47D breast
BT-549 breast = system: BT-549 breast
MDA-MB-435 melanoma = system: MDA-MB-435 melanoma
SW-620 colon = system: SW-620 colon
MCF7 breast = system: MCF7 breast
HCT-116 colon = system: HCT-116 colon
HCC-2998 colon = system: HCC-2998 colon
KM12 colon = system: KM12 colon

Row | Structure (SMILES) | growth (SR leukemia) | growth (RPMI-8226 leukemia) | growth (OVCAR-8 ovarian) | growth (OVCAR-5 ovarian) | growth (OVCAR-4 ovarian) | growth (SK-OV-3 ovarian) | growth (IGROV1 ovarian) | growth (HS 578T breast) | growth (NCI/ADR-RES ovarian) | growth (T-47D breast) | growth (BT-549 breast) | growth (MDA-MB-435 melanoma) | growth (SW-620 colon) | growth (MCF7 breast) | growth (HCT-116 colon) | growth (HCC-2998 colon) | growth (KM12 colon)
1 | COc1cccc2c1CN(C(=O)c1ccc(O)c(C(=O)N3Cc4ccc(OCCC[P+](c5ccccc5)(c5ccccc5)c5ccccc5)cc4C3)c1)C2 | 35.3% | 26.2% | 79.5% | 123% | 84% | 112% | 43.9% | 49.5% | 103% | 37.6% | 65.9% | 32% | 70.5% | 17.9% | 80.8% | 47.9% | 44.4%
2 | Cc1ccc(C(=O)NN2C(=O)/C(=C/C=C/c3ccco3)SC2=S)cc1 | 84.5% | 102% | 99.7% | 100% | 92.8% | 107% | 98.4% | 96.5% | 97.5% | 95.4% | 137% | 90.7% | 106% | 82% | 98.2% | 107% | 102%
3 | CCNC(=O)N1CCc2cc(OC)c(OCCc3ccc(OC)c(N)c3)cc2C1c1cc(C)c(C)cc1C (configuration not stated) | 15.1% | 32.4% | 39% | 51.7% | 62.6% | 61.4% | 31.9% | 36.1% | 20.8% | 52.6% | 25.6% | 17.2% | 15.7% | 22.7% | 17.3% | 49.2% | 33.8%
4 | COC(=O)c1[nH]nc2c1C1(C(=O)c3cccc4cccc1c34)C(C#N)=C(N)O2 (configuration not stated) | 115% | 104% | 92% | 101% | 97.5% | 85.3% | 95.5% | 86.8% | 106% | 104% | 124% | 106% | 100% | 84.3% | 101% | 106% | 97.8%
5 | Cc1cc(C)c2sc(=O)n(Cc3nnc(SCCC(=O)O)o3)c2n1 | 79.2% | 99.8% | 104% | 99.4% | 108% | 105% | 102% | 103% | 102% | 89.5% | 123% | 103% | 103% | 97% | 103% | 104% | 106%
6 | COc1ccc(/C=C/C(=O)c2cc(S(N)(=O)=O)c(OC)cc2OC)cc1 | 23.4% | 60.9% | 93% | 98.3% | 103% | 97.2% | 81.8% | 89.1% | 85.8% | 50.3% | 82.8% | 53.3% | 46.6% | 44.3% | 65.1% | 83.2% | 40.9%
7 | COc1ccc(C(=O)CSc2nc3c(c(Nc4ccc(S(N)(=O)=O)cc4)n2)CCCC3)cc1 | 69.6% | 83.6% | 92.3% | 123% | 87.8% | 120% | 112% | 110% | 103% | 71.3% | 127% | 103% | 86.4% | 97.8% | 93% | 97.6% | 73.7%
8 | CCNC(=O)N1CCc2cc(OC)c(OCCc3ccc(OC)cc3)cc2C1c1ccc(OC)cc1C (configuration not stated) | 4.44% (active) | 13.6% | 27.6% | 35.9% | 50.3% | 45.9% | 27.8% | 1.32% (active) | 12.3% | 42.3% | 22.9% | 11.4% | 21.9% | 21.5% | 10.5% | 19.5% | 24.1%
9 | c1cc(-c2nc3ccc4[nH]ncc4c3c3c2CCCC3)[nH]n1 | 7.95% (active) | 55.1% | 70.2% | 89% | 89.6% | 9.7% (active) | 44.5% | 41.3% | 78.8% | 73.8% | 31.2% | 10.5% | 25% | 40% | 25.6% | 78.9% | 24%
10 | CNC(=O)c1cc(Oc2ccc3nc(NC(=O)c4cccc(OC(F)(F)F)c4)sc3c2)ccn1 | 58.3% | 71.7% | 81.7% | 95.3% | 56.5% | 88.4% | 90.3% | 69.6% | 67.3% | 63.1% | 137% | 79% | 103% | 77.6% | 75.5% | 108% | 85.6%
11 | CC1(COc2ccc3ncc(C#Cc4cncc(C(=O)Nc5cccc(C(F)(F)F)c5)c4)n3n2)COC1 | 56.5% | 92.7% | 81.4% | 81.7% | 82.1% | 96.9% | 62% | 53.6% | 80.3% | 78.9% | 128% | 89.2% | 69% | 62.8% | 56.4% | 86.9% | 21.1%
12 | CC(C)(C)CC(C)(C)n1nnnc1C(Nc1nccs1)c1cc2cccc3ccc4cccc1c4c32 (configuration not stated) | 96.6% | 104% | 100% | 84.6% | 99.7% | 103% | 93.5% | 93.8% | 98% | 75.4% | 91.6% | 102% | 101% | 75.3% | 97.7% | 103% | 99.5%
13 | Cc1cccc2c3c(sc12)C(c1ccc(F)cc1)C(C#N)=C(/N=C/c1ccc(Cl)cc1)O3 (configuration not stated) | 10.5% | 19.7% | -3.92% (active) | 23.5% | 70% | 34.8% | 22.5% | 1.34% (active) | 2.96% (active) | 56.7% | -26.5% (active) | -12.4% (active) | 19.6% | 14.1% | 2.26% (active) | 5.44% (active) | 15.7%
14 | CCNC(=O)N1CCc2cc(OC)c(OCCc3ccc(OC)cc3)cc2C1c1ccc(Cl)cc1C (configuration not stated) | 6.29% (active) | 20% | 27.3% | 32.9% | 51.7% | 54.9% | 23.4% | 1.75% (active) | 13.5% | 57% | -1.91% (active) | 15.9% | 21.4% | 16.3% | 9.84% (active) | 17.1% | 16.5%
15 | COc1cc(-c2nc(SC(C)C)n(C(C)C)c(=O)c2C#N)ccc1OCc1ccccc1 | 39.9% | 78.4% | 77% | 93.2% | 4.7% (active) | 103% | 67.1% | 70.1% | 76% | 52.6% | 93.8% | 85% | 52.4% | 75.3% | 42.9% | 87.6% | 95.1%
16 | Cc1ccc(C2=Nn3c(nnc3-c3ccccc3)SC2)cc1 | 14% | 23.1% | 25.9% | 62.9% | 67.3% | 24.7% | 49.5% | 19.6% | 14.1% | 29.2% | 22.5% | -22.2% (active) | 13.3% | 16.4% | 17.7% | 39.9% | 36.4%

Reference: PubChem BioAssay (NCI)
